# Source: PubChem BioAssay AID488807 (Broad Institute, 2010)
# Potency and affinity values are given separately. Results filed as inconclusive are left out. Values without a mark were called inactive. How the calls were made is not given here.
# Experiment: growth inhibition of resistant C. albicans, dose response, CaCi-8, fluconazole, Alamar Blue, dry powder (AID 488807)
# Details: C. albicans CaCi-8 + fluconazole, 48 h; series mostly up to 26 µM; activity change, negative = inhibition: at the top concentration
row,SMILES,"activity change, negative = inhibition"
1,O=C(O)c1nn(Cc2ccc(Cl)cc2)c2ccccc12,26.9%
2,O=S(=O)(c1ccc(Cl)cc1)N1CCN(c2ccnc3cc(Cl)ccc23)CC1,1.53%
3,COc1ccc2c(c1)c1nc3n(c(=O)c1n2CC(=O)N1CCC(C)CC1)CCS3,13% [at 2.6 µM]
4,O=C(Cn1c2ccccc2c2nc3n(c(=O)c21)CCS3)NCCc1ccc(Cl)cc1,8.23%
5,CCOC(=O)c1c2ccccc2nn1Cc1ccc(Cl)cc1,62.6%
6,COc1ccc(OC)c2c(C)cc(N3CCN(C(=O)c4ccc(Cl)cc4)CC3)nc12,-9.04%
7,O=C(Cn1nc(-c2ccccc2)c2ccccc21)N1CCc2ccccc2C1,-18.9%
8,O=C(Cn1nc(-c2ccccc2)c2cc(Cl)ccc21)N1CCOCC1,-27.7%
9,O=C(Cn1c2ccccc2c2nc3n(c(=O)c21)CCCS3)c1ccc(F)cc1,-16.2%
10,CCOC(=O)c1nn(Cc2ccc(Cl)cc2)c2ccccc12,10.8%
11,Cc1nn(S(C)(=O)=O)c2ccccc12,-59%
12,O=C(Cn1nc(C(=O)N2CCCCC2)c2ccccc21)N1CCOCC1,0.822%
13,O=C(Cn1nc(-c2ccccc2)c2ccccc21)NCc1ccc(Cl)cc1,8.2%
14,CCCNC(=O)Cn1nc(-c2ccccc2)c2cc(Cl)ccc21,77.3%
15,COC(=O)Cn1nc(C)c2ccccc21,-0.346%
16,COc1ccc2c(c1)c1nc3n(c(=O)c1n2CC(=O)N1CCC(Cc2ccccc2)CC1)CCS3,8.79%
17,O=C(c1ccc(Cl)cc1)N1CCN(c2cc(C(F)(F)F)nc3ccccc23)CC1,-34.6%
18,CCCNC(=O)Cn1nc(-c2ccccc2)c2ccccc21,101%
19,c1ccc(-c2n[nH]c3ccccc23)cc1,66.6%
